Assay [1] addresses Cytochrome P450 3A4 (Homo sapiens) (UniProt P08684). The experiment in a line: qHTS Assay for Activators of Cytochrome P450 3A4 (AID 885). Note: nearly all actives have a fitted effect of over 65% in size. The essentials:
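Quantitative HTS format: compounds preincubated with 20nM human CYP3A4 and Luciferin-PPXE substrate at KM, reaction started by NADPH regeneration, stopped after 60 min, luciferase luminescence read 20 min later.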
(In qHTS, concentration-response curves come from the screen itself.)

The nature of assay [2]: qHTS assay to identify inhibitors of the type 1 interferon - major histocompatibility complex class I in skeletal muscle: Counter screen cell viability and HiBit confirmation (AID 1347412). Note: % is set by controls: 0 for no effect and ±100 for the full control effect; nearly all actives have a fitted effect of over 60% in size. The settings on record: iHSKM muscle cells + IFN-b, HiBiT or CellTiter-Glo, 24 h, at 45.9 µM (top of the series). The method, boiled down: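 After 24 h with human IFN-beta (4 ng/ml) and compound titrations (top 46 uM final, 1:3, 12 points), HLA-B HiBit myoblasts were lysed for either Nano-Glo HiBiT luminescence or CellTiter Glo viability on paired plates.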

The target in assay [3] is Cytochrome P450 1A2 (Homo sapiens) (UniProt P05177). The experiment in a line: p450-cyp1a2 (AID 410; calls by dose curve; note: potency is the fitted concentration of half-maximal effect;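 for activity change, negative = inhibition: -100% = full effect of reference inhibitor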). The essentials: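 Inhibition was calculated relative to 57 uM furafylline (full inhibition). The reaction used human CYP1A2 at 20nM with Luciferin-ME at its Km, 100uM, driven by an NADPH-regenerating system for 60 min at room temperature.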
Assay [4] concerns the target Mitogen-activated protein kinase 10 (Mus musculus) (UniProt Q61831). The experiment in a line: JNK3 AlphaScreen Assay (AID 530; active = well fitted curve in either direction with a large enough effect, not every such curve was filed as active;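 note: kinase came from lysate of stimulated human HepG2 cells; signal reports phosphorylation of biotinylated GST-cJun 1-79 at Ser73 with 10 µM ATP; % is set by controls: 0 for no effect and ±100 for the full control effect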). The essentials:
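qHTS format: compounds tested as titrations against IL-1beta/TNF-alpha-activated HepG2 lysate JNK3 with biotin-GST-cJun substrate and 10 uM ATP at room temperature. Loss of anti-phospho-cJun AlphaScreen signal indicates inhibition.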
A general note: Alpha assays give light when donor and acceptor beads are brought close together.

In another assay the test system is AA1029. Kind of assay: qHTS profiling for inhibitors of Plasmodium falciparum proliferation (AID 504749).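 Note: 0% = DMSO vehicle and full inhibition = artemisinin control; nearly all actives have a fitted effect of over 60% in size.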 Particulars: P. falciparum in erythrocytes, SYBR Green DNA, 72 h; series mostly up to 28.7 µM. The method, boiled down:
(§1)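 Readout was DNA-dye fluorescence from lysed cultures, ex 485/em 535 nm. Parasitized red cells had grown 72 h with compound; data scaled between 0.29 uM artemisinin and DMSO wells and corrected using vehicle-only plates.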

The next assay has as its system CP191. The assay is described as above. Particulars: P. falciparum in erythrocytes, SYBR Green DNA, 72 h; series mostly up to 28.7 µM. The method, boiled down:
as §1

A further assay relates to CP260. The assay is described as above. Particulars: P. falciparum in erythrocytes, SYBR Green DNA, 72 h; series mostly up to 28.7 µM. The essentials:
as §1

In the next assay the test system is CP262. The assay is described as above. The settings on record: P. falciparum in erythrocytes, SYBR Green DNA, 72 h; series mostly up to 28.7 µM. The method, boiled down: as §1
A further assay relates to CP291. The assay is described as above. The settings on record: P. falciparum in erythrocytes, SYBR Green DNA, 72 h; series mostly up to 28.7 µM. The method, boiled down:
as §1

The subject of another assay is CP297. The assay is described as above. Particulars: P. falciparum in erythrocytes, SYBR Green DNA, 72 h; series mostly up to 28.7 µM. The essentials: as §1
The next assay has as its system CP315. The description is as above. Particulars: P. falciparum in erythrocytes, SYBR Green DNA, 72 h; series mostly up to 28.7 µM. The method, boiled down:
as §1

For a further assay, the system named is CP335. Described as above. The settings on record: P. falciparum in erythrocytes, SYBR Green DNA, 72 h; series mostly up to 12.8 µM. The method, boiled down:
as §1

The next assay deals with DIV14. The assay is described as above. The settings on record: P. falciparum in erythrocytes, SYBR Green DNA, 72 h; series mostly up to 28.7 µM. The method, boiled down: as §1
The next assay deals with ICS. The description is as above. Particulars: P. falciparum in erythrocytes, SYBR Green DNA, 72 h; series mostly up to 28.7 µM. The method, boiled down: as §1
The test system of a further assay is JCK. The assay is described as above. Particulars: P. falciparum in erythrocytes, SYBR Green DNA, 72 h; series mostly up to 28.7 µM. The essentials:
as §1

Another assay deals with TAB109. Described as above. Particulars: P. falciparum in erythrocytes, SYBR Green DNA, 72 h; series mostly up to 12.8 µM. The essentials:
as §1

The subject of the next assay is TAB165. The assay is described as above. The settings on record: P. falciparum in erythrocytes, SYBR Green DNA, 72 h; series mostly up to 28.7 µM. The method, boiled down:
as §1

The nature of assay [5]: Stat Signaling Pathway (AID 446; active = well fitted curve in either direction with a large enough effect, not every such curve was filed as active;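 note: ME-180 cervical cancer cells given 40 pM IL-6 alongside compound; SIE-controlled beta-lactamase reporter measured as 460/530 nm FRET emission ratio; % is set by controls: 0 for no effect and ±100 for the full control effect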). The essentials:
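IL-6/STAT signaling read in ME-180 cells via an SIE beta-lactamase reporter. Stimulus was 40 pM IL-6 (its AC50) for 5 hrs, so both activation and inhibition register.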

Assay [6] deals with Muscarinic acetylcholine receptor M1 (Rattus norvegicus) (UniProt P08482). The experiment in a line: qHTS Assay for Antagonists of Acetylcholine Muscarinic M1 Receptor: Measurement of IP-One Response (AID 944). Note: nearly all actives have a fitted effect of over 75% in size. Note: potency is the fitted concentration of half-maximal effect. The essentials: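 Steps: plate transfected CHO-M1 cells overnight; add test compound, 10 min; add carbachol (200 nM, EC80) in stimulation buffer with LiCl; incubate 30 min; add labelled IP1 tracer and anti-IP1 antibody in lysis buffer; read HTRF after 10 min.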

Assay [7] in a line: Nrf2 qHTS screen for inhibitors: Validation (AID 493153; active = well fitted inhibition curve with a large enough effect in the main read-out, with a control signal flat, not every such curve was filed as active; for activity change, negative = inhibition: % of control where 0% means no effect). The settings on record: viability change: measured here: cytotoxicity max response. The essentials:
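Dose-response validation uses reporter A549 cells with firefly luciferase under an antioxidant response element. Compounds stay on cells 18-24 h at 37°C, and luminescence indicates Nrf2-driven transcription.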

Data on 15 molecules can be found in PubChem BioAssay (NCATS).

Molecules are shown by their SMILES. Inconclusive results are not listed. Active and inactive are the calls of the source. Unless noted, calls come from the whole dose curve; as a rule, active = well fitted curve in the direction sought with a large enough effect; inconclusive = small, poorly fitted or top-dose-only effect, or another doubt; inactive = no such curve, though single readings can be large; an effect the other way counts as inactive or inconclusive.

Cytochrome P450 1A2 (Homo sapiens), sequence (P05177 whole entry, looked up): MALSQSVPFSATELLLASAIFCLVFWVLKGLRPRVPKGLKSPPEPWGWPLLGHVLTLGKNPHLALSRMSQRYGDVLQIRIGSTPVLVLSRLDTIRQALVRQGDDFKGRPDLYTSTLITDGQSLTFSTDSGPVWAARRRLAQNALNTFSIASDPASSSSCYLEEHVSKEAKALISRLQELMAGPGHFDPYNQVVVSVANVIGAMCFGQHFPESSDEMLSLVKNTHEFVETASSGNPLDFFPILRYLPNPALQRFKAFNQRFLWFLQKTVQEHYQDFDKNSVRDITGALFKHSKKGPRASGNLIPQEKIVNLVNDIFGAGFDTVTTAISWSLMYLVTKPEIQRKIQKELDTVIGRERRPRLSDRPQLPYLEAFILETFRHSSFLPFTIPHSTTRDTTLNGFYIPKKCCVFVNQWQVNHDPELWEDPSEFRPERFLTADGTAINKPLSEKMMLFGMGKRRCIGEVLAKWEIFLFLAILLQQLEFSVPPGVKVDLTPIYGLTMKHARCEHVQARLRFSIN
Muscarinic acetylcholine receptor M1 (Rattus norvegicus), sequence (P08482 whole entry, looked up): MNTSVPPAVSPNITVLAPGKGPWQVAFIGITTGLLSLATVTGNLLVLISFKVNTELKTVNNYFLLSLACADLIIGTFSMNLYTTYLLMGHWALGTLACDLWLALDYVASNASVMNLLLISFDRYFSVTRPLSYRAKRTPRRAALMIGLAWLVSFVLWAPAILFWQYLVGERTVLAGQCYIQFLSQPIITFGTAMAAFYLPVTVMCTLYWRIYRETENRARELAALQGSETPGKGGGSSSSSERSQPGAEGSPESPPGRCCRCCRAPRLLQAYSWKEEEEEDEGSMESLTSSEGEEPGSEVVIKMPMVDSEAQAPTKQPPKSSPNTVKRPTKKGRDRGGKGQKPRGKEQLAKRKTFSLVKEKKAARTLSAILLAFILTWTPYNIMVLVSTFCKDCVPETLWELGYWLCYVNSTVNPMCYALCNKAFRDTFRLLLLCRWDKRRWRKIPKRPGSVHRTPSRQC
Cytochrome P450 3A4 (Homo sapiens), sequence (P08684 whole entry, looked up): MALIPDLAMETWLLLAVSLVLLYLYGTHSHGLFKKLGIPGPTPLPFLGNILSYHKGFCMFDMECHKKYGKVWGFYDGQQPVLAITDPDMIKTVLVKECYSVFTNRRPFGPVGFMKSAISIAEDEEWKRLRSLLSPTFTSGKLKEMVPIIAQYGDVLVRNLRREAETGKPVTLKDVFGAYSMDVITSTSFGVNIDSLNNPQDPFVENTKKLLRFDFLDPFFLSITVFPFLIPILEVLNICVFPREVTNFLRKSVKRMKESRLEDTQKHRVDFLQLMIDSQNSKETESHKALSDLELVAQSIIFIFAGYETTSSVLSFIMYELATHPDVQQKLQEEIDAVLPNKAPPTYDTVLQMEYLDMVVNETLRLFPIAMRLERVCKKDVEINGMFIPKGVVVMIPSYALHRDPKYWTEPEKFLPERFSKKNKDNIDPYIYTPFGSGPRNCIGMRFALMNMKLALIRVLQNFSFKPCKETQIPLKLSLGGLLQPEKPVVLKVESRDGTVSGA

For `CCC1/C=C/C=CCC(C)C(O)[C@@](C)(O)C(=O)C(C)C(O)C(C)C(=O)C(C)C(O)C(C)C=CC(=O)O[C@H]2C(C)C(CC1)O[C@]1(CCC(C)C(CC(C)O)O1)C2C` (some centres not stated), the Potency result in assay [1] is “inactive”. The activity change, negative = inhibition in assay [2] (HiBiT) is -31.9% (inactive); in [2] (Viability) it was -23.7% (inactive).
Consider `COc1cc(C=C(C#N)C#N)cc(O)c1O`, for which, in [3], the Potency is 12.6 µM (active). The outcome in assay [4] was inactive. The Potency result in assay [1] was “inactive”.
Take `CCCC[N+]1(C)C2CC(OC(=O)C(CO)c3ccccc3)CC1C1OC12` (configuration not stated): the Potency result in the assay on AA1029, in the assay with CP191, in the assay with CP260, in the assay on CP262, in the assay on CP291 and with CP297 was “inactive” in each case. Moreover, the Potency result in the assay with CP315, with CP335, in the assay with DIV14, in the assay on ICS, with JCK and in the assay with TAB109 was “inactive” each time. In the assay with TAB165, the Potency entry is “inactive”.
`C[C@H]1OC[C@@H](C[N+](C)(C)C)O1`: the call in assay [5] and in assay [4] was inactive. Moreover, the Potency entry in assay [6] is “inactive”.
Consider `Oc1ccc2c3c1O[C@H]1[C@@H](O)CC[C@@]4(O)C(C2)N(CC2CCC2)CCC314` (some centres not stated), for which the Potency result with AA1029, with CP191, in the assay on CP260, in the assay with CP291, with CP297 and in the assay with CP315 was “inactive” in each case. In addition, the Potency result with CP335, in the assay on DIV14, with ICS, in the assay on JCK, with TAB109 and in the assay on TAB165 was “inactive” each time.
For the molecule `CCCN(CCC)C(=O)Cc1c(-c2ccc(Cl)cc2)nc2c(Cl)cc(Cl)cn12`, the Potency result in assay [3], in [1] and in [6] was “inactive” throughout.
As for `NNCc1cccc(O)c1`, the molecule was classed as inactive in assay [5] and in [4].
As to `C#CCN(C)C(C)Cc1ccccc1` (configuration not stated), the molecule was called inactive in assay [5].
Turning to `CC(C)(O)C1C2OC(=O)C1[C@]1(O)C[C@H]3O[C@]34C(=O)O[C@H]2[C@]14C` (some centres not stated) (tested in a mixture with another compound), the Potency entry with AA1029, in the assay with CP191, in the assay on CP260, in the assay on CP262, in the assay with CP291 and with CP297 was “inactive” in each case. For the same molecule, the Potency entry in the assay on CP315, in the assay on CP335, in the assay on DIV14, in the assay on ICS, in the assay on JCK and in the assay with TAB109 was “inactive” in each case. The Potency result with TAB165 was “inactive”.
`CCCCN1C2CCC1CC(OC(c1ccc(F)cc1)c1ccc(F)cc1)C2` (configuration not stated): the Potency in assay [6] is 2.24 µM (active).
In the case of `C/C1=C/C[C@@H](/C(C)=C/c2csc(C)n2)OC(=O)C[C@H](O)C(C)(C)C(=O)[C@H](C)[C@@H](O)[C@@H](C)CCC1`, the activity change, negative = inhibition in assay [2] (Viability) was -15.3% (inactive).
In the case of `C[C@H]1C2Cc3ccc(O)cc3[C@]1(C)CCN2CC1CC1`, in [7], the result was inactive and the viability change is -0.82%.
`CC[C@@H](CO)NC(=O)[C@H]1C=C2c3cccc4c3c(cn4C)C[C@H]2N(C)C1`: in assay [3], the Potency was 15.8 µM (active).
With `CC12CCC3C(CCC4=C(O)C(=O)CCC43C)C1CCC2=O` (configuration not stated), in assay [7], the call was inactive and the viability change was 0.774%.
Consider `CNC(C)[C@@H](O)c1ccc(O)cc1` (some centres not stated), for which the Potency result in the assay with AA1029, in the assay on CP191, in the assay on CP260, in the assay with CP262, in the assay on CP291 and with CP297 was “inactive” throughout. Besides, the Potency result in the assay with CP315, in the assay on CP335, in the assay on DIV14, in the assay with ICS, with JCK and with TAB165 was “inactive” in each case.
